The text below walks through data of PubChem BioAssay (Tox21).

Values joined by “and” are separate entries in the source; they are usually repeats but may differ in a detail not shown here. Identical values can stand only once. Results filed as inconclusive are left out. More than one record can exist for a structure, and the calls need not agree. Active and inactive are the calls of the source. Unless noted, calls follow the shape of the dose curve; as a rule, active = well fitted curve in the direction sought with a large enough effect in the repeat runs; inconclusive = weak or mixed curves; inactive = no such curve, though single readings can be large; an effect the other way counts as inactive or inconclusive.

A short description of assay [1]: qHTS assay to identify small molecule antagonists of the thyroid receptor (TR) signaling pathway - cell viability counter screen (AID 743064). Also: nearly all actives have a fitted effect of over 50% in size. In outline: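 In rat pituitary GH3.TRE-Luc reporter cells co-exposed to compound and 1 nM T3 for 23.5 h, cytotoxicity was assessed with CellTiter-Fluor in the same wells, read by fluorescence.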
Background: Quantitative high-throughput screening tests each substance at several concentrations.

The nature of assay [2]: qHTS assay to identify small molecule antagonists of the thyroid receptor (TR) signaling pathway (AID 743065). Also: series mostly up to about 70 µM; nearly all actives have a fitted effect of over 55% in size. In outline: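 GH3.TRE-Luc rat pituitary cells (two TREs driving luciferase) were dosed with compound, then stimulated with 1 nM T3 (final) for 23.5 h at 37 C. ONE-Glo luminescence was the read-out, with CellTiter-Fluor fluorescence as the cytotoxicity counter-screen.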

Assay [3] has as its system thyroid hormone receptor (rat, GH3 cells). As to the kind of experiment: qHTS assay to identify small molecule agonists of the thyroid receptor (TR) signaling pathway (AID 743066; calls by dose curve).
Assay [4] deals with Estrogen receptor (Homo sapiens) (UniProt P03372). As to the kind of experiment: qHTS assay to identify small molecule antagonists of the estrogen receptor alpha (ER-alpha) signaling pathway (AID 743069; active = well fitted curve in the direction sought with a large enough effect in the signal ratio in the repeat runs, not every such curve was filed as active; the % refers to the signal ratio). In outline: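 In this cell-based reporter format, GripTite HEK293 cells harbouring ER-alpha-UAS-bla were grown overnight with 2% charcoal-stripped FBS, dosed with DMSO-dissolved compounds, then challenged with 17beta-estradiol. After 18 hr at 37C, beta-lactamase activity was detected by FRET fluorescence.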

A short description of assay [5]: qHTS assay to identify small molecule antagonists of the estrogen receptor alpha (ER-alpha) signaling pathway - cell viability counter screen (AID 743074; calls by dose curve; also: nearly all actives have a fitted effect of over 45% in size).
In assay [6] the target is Estrogen receptor (Homo sapiens) (UniProt P03372). As to the kind of experiment: qHTS assay to identify small molecule agonists of the estrogen receptor alpha (ER-alpha) signaling pathway (AID 743075; calls by dose curve).
Assay [7] has the same target. Put plainly: qHTS assay to identify small molecule agonists of the estrogen receptor alpha (ER-alpha) signaling pathway using the BG1 cell line (AID 743079). Also: nearly all actives have a fitted effect of over 20% in size.
Assay [8] can be described thus: qHTS assay to identify small molecule antagonists of the estrogen receptor alpha (ER-alpha) signaling pathway using the BG1 cell line (AID 743080; calls by dose curve;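 also: BG1 cells stimulated with 17beta-estradiol alongside compound; series mostly up to about 70 µM; nearly all actives have a fitted effect of over 25% in size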). In short, it runs like this:
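BG1-Luc-4E2 cells (endogenous full-length ER-alpha, 4xERE luciferase) hormone-starved 5 days in charcoal-stripped FBS, plated 4,000/well for 24 h, then compound plus 17beta-estradiol for 21.5 h at 37 C; ONE-Glo luminescence read.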

The nature of assay [9]: qHTS assay to identify small molecule antagonists of the estrogen receptor alpha (ER-alpha) signaling pathway using the BG1 cell line - cell viability counter screen (AID 743081).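 Also: compound given together with 17beta-estradiol as the ER stimulus; series mostly up to about 70 µM; nearly all actives have a fitted effect of over 45% in size.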
Assay [10] addresses Aromatase (Homo sapiens) (UniProt P11511). As to the kind of experiment: qHTS assay to identify aromatase inhibitors (AID 743083). Also: series mostly up to about 70 µM; nearly all actives have a fitted effect of over 55% in size.
Assay [11] can be described thus: qHTS assay to identify aromatase inhibitors - cell viability counter screen (AID 743084).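 Also: cells stimulated with testosterone during compound exposure; nearly all actives have a fitted effect of over 55% in size.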
Assay [12] concerns the target Aryl hydrocarbon receptor (Homo sapiens) (UniProt P35869). Put plainly: qHTS assay to identify small molecule that activate the aryl hydrocarbon receptor (AhR) signaling pathway (AID 743085). Also: nearly all actives have a fitted effect of over 15% in size. Also: potency is read from the fitted curve at half-maximal effect.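 As to activation: HG2L7.5c1 human HepG2 liver cells with stably integrated DRE-driven firefly reporter; series mostly up to about 70 µM.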 In short, it runs like this: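 AhR agonist activity is inferred from enhanced light output of a DRE-controlled firefly luciferase reporter in HepG2 cells, measured with ONE-Glo following 24 h treatment at 37C.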

Assay [13] is described as follows: qHTS assay to identify small molecule that activate the aryl hydrocarbon receptor (AhR) signaling pathway - cell viability counter screen (AID 743086).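 Also: HepG2 liver cells carrying the AhR DRE luciferase reporter; series mostly up to about 70 µM; nearly all actives have a fitted effect of over 45% in size.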 In short, it runs like this:
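HepG2-AhR-luc (HG2L7.5c1) cells, 4000/well, treated 24 h at 37 C with compound; viability measured as CellTiter-Fluor fluorescence after 30 min in the same wells as the luciferase read.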

For assay [14], the target named is Peroxisome proliferator-activated receptor gamma (Homo sapiens) (UniProt P37231). As to the kind of experiment: qHTS assay to identify small molecule agonists of the peroxisome proliferator-activated receptor gamma (PPARg) signaling pathway (AID 743094; active = well fitted activation curve with a large enough effect in the signal ratio in the repeat runs, not every such curve was filed as active; the % refers to the signal ratio). In outline: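 Cell-based bla reporter, HEK293H background, PPARg-driven UAS. Pre-incubation 5 h, 37C, 5% CO2. Compound 17 h, 37C. Substrate 1 h RT; fluorescence.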

Assay [15] shares this target. As to the kind of experiment: qHTS assay to identify small molecule antagonists of the peroxisome proliferator-activated receptor gamma (PPARg) signaling pathway (AID 743191; calls by dose curve; also: series mostly up to about 63 µM; nearly all actives have a fitted effect of over 30% in size). In outline: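 GeneBLAzer PPARg UAS-bla HEK293H cells, 5 h post-plating, exposed to compounds 17 h at 37C. LiveBLAzer B/G FRET substrate added for 1 h at room temperature; beta-lactamase reporter read by fluorescence intensity.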

Assay [16] in a line: qHTS assay to identify small molecule antagonists of the peroxisome proliferator-activated receptor gamma (PPARg) signaling pathway - cell viability counter screen (AID 743194). Also: nearly all actives have a fitted effect of over 55% in size. In short, it runs like this: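 Cytotoxicity counter screen in PPARg-bla HEK293H cells, same wells as reporter assay. Compounds plus 50 nM rosiglitazone (final) for 17 h at 37 C, then viability read by CellTiter-Glo luminescence.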

The nature of assay [17]: qHTS assay for small molecule agonists of the antioxidant response element (ARE) signaling pathway (AID 743202; active = well fitted activation curve with a large enough effect in the signal ratio in the repeat runs, not every such curve was filed as active; the % refers to the signal ratio; also: potency is read from the fitted curve at half-maximal effect). In outline: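 HepG2 ARE-bla cells; 16 h treatment at 37 C; FRET-based beta-lactamase fluorescence read after 2 h substrate incubation at room temperature.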
Assay [18] is described as follows: qHTS assay for small molecule agonists of the antioxidant response element (ARE) signaling pathway - cell viability counter screen (AID 743203; calls by dose curve; also: nearly all actives have a fitted effect of over 55% in size; also: potency is read from the fitted curve at half-maximal effect). In outline: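 Measured in the same wells as the beta-lactamase ARE reporter, this read-out is CellTiter-Glo luminescence from HepG2 ARE-bla cells given compounds for 16 hrs.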
The nature of assay [19]: qHTS assay for small molecule activators of the heat shock response signaling pathway - cell viability counter screen (AID 743209). Also: nearly all actives have a fitted effect of over 50% in size. In short, it runs like this:
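Same-well multiplex: after 2.5 h room-temperature incubation with LiveBLAzer B/G substrate and fluorescence reading, CellTiter-Glo reagent was added to HSE-bla HeLa cells that had received compound for 5 h at 37 C; luminescence read after 30 min.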

Assay [20] is described as follows: qHTS assay for small molecule activators of the heat shock response signaling pathway (AID 743210; active = well fitted activation curve with a large enough effect in the signal ratio in the repeat runs, with a control signal flat, not every such curve was filed as active; the % refers to the signal ratio;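 also: HeLa cells with beta-lactamase reporter driven by heat shock elements; series mostly up to about 63 µM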). In short, it runs like this:
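Following overnight attachment, HSE-bla HeLa cells received test compounds for 5 h at 37 C; beta-lactamase activity was then detected via FRET substrate fluorescence.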

Peroxisome proliferator-activated receptor gamma (Homo sapiens), sequence (P37231 whole entry, looked up): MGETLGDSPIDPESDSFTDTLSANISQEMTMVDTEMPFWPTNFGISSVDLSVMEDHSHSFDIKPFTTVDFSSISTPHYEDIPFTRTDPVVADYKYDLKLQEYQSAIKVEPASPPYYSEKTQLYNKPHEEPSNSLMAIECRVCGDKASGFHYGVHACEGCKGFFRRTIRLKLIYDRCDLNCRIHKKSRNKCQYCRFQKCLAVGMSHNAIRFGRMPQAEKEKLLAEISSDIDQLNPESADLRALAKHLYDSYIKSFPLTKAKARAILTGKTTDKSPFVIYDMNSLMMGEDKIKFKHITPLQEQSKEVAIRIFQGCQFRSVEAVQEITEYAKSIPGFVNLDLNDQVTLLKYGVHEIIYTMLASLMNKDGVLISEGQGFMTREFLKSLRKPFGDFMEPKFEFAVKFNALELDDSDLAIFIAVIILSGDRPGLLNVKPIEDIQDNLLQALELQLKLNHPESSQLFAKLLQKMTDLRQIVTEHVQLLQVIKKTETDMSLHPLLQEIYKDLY
Estrogen receptor (Homo sapiens), sequence (P03372 whole entry, looked up): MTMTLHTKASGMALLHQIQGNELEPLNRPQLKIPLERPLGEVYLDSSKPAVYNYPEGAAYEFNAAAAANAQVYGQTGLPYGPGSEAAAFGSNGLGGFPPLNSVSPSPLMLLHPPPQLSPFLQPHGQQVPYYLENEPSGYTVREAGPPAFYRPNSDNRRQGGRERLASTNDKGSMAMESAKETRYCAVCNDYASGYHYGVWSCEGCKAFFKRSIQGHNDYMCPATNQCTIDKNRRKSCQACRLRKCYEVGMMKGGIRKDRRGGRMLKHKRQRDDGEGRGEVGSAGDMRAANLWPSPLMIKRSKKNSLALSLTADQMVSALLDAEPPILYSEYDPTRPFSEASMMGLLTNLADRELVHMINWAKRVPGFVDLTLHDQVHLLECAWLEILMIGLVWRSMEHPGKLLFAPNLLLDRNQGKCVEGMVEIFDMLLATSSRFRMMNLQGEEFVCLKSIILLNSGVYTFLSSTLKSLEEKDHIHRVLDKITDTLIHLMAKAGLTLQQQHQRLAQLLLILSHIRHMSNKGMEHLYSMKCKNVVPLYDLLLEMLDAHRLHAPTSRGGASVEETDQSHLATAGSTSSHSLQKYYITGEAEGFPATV
Aromatase (Homo sapiens), sequence (P11511 whole entry, looked up): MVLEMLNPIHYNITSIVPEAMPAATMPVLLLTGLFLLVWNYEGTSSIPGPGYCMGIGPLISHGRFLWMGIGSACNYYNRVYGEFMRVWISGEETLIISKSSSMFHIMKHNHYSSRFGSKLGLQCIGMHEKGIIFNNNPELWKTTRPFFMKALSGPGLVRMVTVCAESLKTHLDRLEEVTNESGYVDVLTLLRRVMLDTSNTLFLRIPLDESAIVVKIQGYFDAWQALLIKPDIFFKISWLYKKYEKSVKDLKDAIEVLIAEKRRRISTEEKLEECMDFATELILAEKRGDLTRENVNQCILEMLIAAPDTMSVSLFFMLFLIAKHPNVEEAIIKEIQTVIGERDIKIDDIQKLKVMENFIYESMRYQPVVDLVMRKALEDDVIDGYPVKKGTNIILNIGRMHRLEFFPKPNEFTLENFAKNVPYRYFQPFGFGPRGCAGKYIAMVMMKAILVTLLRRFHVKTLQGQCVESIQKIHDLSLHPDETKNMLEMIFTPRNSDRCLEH
Aryl hydrocarbon receptor (Homo sapiens), sequence (P35869 whole entry, looked up): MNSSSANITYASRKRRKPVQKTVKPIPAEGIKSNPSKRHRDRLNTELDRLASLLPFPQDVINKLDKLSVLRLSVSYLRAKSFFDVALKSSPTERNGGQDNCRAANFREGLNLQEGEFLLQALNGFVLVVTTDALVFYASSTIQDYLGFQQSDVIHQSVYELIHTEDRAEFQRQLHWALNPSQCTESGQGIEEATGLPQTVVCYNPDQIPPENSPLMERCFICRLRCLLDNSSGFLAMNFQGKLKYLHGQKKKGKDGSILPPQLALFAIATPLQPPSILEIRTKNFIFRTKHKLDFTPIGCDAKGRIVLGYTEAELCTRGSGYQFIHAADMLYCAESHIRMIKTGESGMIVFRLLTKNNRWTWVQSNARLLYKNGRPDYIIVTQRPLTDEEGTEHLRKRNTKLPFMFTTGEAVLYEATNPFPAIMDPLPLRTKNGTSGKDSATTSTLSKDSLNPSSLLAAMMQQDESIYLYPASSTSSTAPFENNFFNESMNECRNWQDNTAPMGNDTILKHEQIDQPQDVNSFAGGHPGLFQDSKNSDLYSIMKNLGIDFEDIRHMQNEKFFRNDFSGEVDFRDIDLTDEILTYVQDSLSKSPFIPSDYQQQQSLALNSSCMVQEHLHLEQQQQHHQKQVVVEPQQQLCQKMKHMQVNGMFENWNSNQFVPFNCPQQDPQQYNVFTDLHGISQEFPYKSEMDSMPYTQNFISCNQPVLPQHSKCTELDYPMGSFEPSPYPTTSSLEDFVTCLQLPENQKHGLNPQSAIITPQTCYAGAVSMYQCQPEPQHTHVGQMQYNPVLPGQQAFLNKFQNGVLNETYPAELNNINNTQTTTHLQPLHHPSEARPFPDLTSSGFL

In the case of `CN(C)C=O`, the Potency result in assay [1], in assay [2], in [4], in [6], in assay [7] and in [8] was “inactive” in each case. The Potency entry in assay [9], in [10], in [11], in [12], in [13] and in [14] was “inactive” throughout. The Potency result in assay [15], in [16], in assay [17] and in [18] was “inactive” each time. The molecule was called inactive in [3], in assay [5], in [19] and in assay [20].

Regarding `O=C(O)CN(CC(=O)O)CC(=O)O`, the Potency entry in assay [1], in [2], in [4], in assay [6], in assay [7] and in assay [8] was “inactive” each time. Besides, the Potency entry in assay [9], in assay [10], in assay [11], in assay [13], in [14] and in assay [15] was “inactive” each time. Further, the Potency entry in assay [16] and in assay [18] was “inactive” each time. The outcome in assay [3], in assay [5], in [19] and in assay [20] was inactive. Also, the Potency in assay [17] was 55.3 µM (active) and inactive.

As to `Cc1cccc(Nc2cc(Cl)nc(SCC(=O)O)n2)c1C`, the Potency entry in [1], in assay [2], in assay [4], in [6], in assay [7] and in [8] was “inactive” throughout. The Potency entry in assay [9], in assay [10], in assay [11], in [12], in assay [13] and in assay [15] was “inactive” throughout. For the same molecule, the Potency entry in [16] and in assay [18] was “inactive” throughout. Further, the outcome in [3], in assay [5], in [19] and in assay [20] was inactive.

For `CC(=O)c1ccc(S(=O)(=O)NC(=O)NC2CCCCC2)cc1`, the Potency entry in [1], in [2], in assay [4], in assay [6], in assay [7] and in [8] was “inactive” each time. The Potency entry in assay [9], in assay [10], in assay [11], in [12], in assay [13] and in assay [14] was “inactive” each time. The Potency result in [15], in assay [16], in [17] and in [18] was “inactive” in each case. For the same molecule, the outcome in [3], in assay [5], in assay [19] and in [20] was inactive.

Consider `N[C@@H](Cc1c[nH]c2ccc(O)cc12)C(=O)O`, for which the Potency result in [1], in assay [2], in assay [4], in assay [6], in assay [7] and in [8] was “inactive” in each case. Also, the Potency result in assay [9], in [10], in [11], in [13], in [14] and in assay [15] was “inactive” in each case. For the same molecule, the Potency result in assay [16], in assay [17] and in assay [18] was “inactive” in each case. In addition, the molecule was classed as inactive in [3], in [5], in assay [19] and in assay [20]. The Potency in assay [12] was 9.44 µM (active) and 5.29 µM (active).

As to `COc1ccccc1O`, the Potency result in [1], in [2], in assay [4], in assay [6], in assay [7] and in assay [8] was “inactive” in each case. For the same molecule, the Potency result in assay [9], in [10], in assay [11], in [13], in assay [14] and in assay [15] was “inactive” each time. The Potency result in [16] and in assay [17] was “inactive” in each case. The molecule was classed as inactive in [3], in assay [5], in assay [19] and in [20]. Besides, the Potency result in [18] was “inactive and 24.5 µM (active)”.

For `C=C(C)C(N)=O`, the Potency result in assay [1], in [2], in assay [4], in assay [6], in assay [7] and in assay [8] was “inactive” throughout. The Potency result in [9], in assay [10], in [11], in assay [12], in assay [13] and in assay [14] was “inactive” in each case. Also, the Potency entry in assay [15], in assay [16], in [17] and in [18] was “inactive” each time. In addition, the result in assay [3], in [5], in assay [19] and in assay [20] was inactive.
